ChEMBL document CHEMBL2218924, “A broad activity screen in support of a chemogenomic map for kinase signalling research and drug discovery” (Biochem J, 2013)

Key:
[1] = molecular target: Tyrosine-protein kinase SYK (Homo sapiens) (UniProt P43405); details: at 10 µM
[2] = molecular target: T1, Mitogen-activated protein kinase kinase kinase 7 (Homo sapiens) (UniProt O43318); details: at 1 µM
T1 sequence (whole entry): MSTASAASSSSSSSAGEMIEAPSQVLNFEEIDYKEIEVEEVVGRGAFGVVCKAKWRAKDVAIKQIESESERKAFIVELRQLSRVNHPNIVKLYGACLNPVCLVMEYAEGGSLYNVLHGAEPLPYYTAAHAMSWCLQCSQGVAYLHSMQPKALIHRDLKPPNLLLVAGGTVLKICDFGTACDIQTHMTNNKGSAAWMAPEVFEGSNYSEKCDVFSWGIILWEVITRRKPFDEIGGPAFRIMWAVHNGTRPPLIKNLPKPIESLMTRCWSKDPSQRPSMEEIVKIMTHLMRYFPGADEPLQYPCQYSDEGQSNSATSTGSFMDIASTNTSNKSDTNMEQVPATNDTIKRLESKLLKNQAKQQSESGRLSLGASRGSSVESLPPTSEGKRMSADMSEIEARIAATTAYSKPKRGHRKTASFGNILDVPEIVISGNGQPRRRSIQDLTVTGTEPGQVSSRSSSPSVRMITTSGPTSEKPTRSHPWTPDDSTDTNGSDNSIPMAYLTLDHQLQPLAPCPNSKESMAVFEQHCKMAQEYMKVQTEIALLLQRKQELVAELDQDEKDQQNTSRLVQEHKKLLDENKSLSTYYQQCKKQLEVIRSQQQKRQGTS

[3] = molecular target: T1, Mitogen-activated protein kinase kinase kinase 7 (Homo sapiens); details: at 10 µM
[4] = molecular target: T2, Serine/threonine-protein kinase TAO1 (Homo sapiens) (UniProt Q7L7X3); details: at 1 µM
T2 sequence (whole entry): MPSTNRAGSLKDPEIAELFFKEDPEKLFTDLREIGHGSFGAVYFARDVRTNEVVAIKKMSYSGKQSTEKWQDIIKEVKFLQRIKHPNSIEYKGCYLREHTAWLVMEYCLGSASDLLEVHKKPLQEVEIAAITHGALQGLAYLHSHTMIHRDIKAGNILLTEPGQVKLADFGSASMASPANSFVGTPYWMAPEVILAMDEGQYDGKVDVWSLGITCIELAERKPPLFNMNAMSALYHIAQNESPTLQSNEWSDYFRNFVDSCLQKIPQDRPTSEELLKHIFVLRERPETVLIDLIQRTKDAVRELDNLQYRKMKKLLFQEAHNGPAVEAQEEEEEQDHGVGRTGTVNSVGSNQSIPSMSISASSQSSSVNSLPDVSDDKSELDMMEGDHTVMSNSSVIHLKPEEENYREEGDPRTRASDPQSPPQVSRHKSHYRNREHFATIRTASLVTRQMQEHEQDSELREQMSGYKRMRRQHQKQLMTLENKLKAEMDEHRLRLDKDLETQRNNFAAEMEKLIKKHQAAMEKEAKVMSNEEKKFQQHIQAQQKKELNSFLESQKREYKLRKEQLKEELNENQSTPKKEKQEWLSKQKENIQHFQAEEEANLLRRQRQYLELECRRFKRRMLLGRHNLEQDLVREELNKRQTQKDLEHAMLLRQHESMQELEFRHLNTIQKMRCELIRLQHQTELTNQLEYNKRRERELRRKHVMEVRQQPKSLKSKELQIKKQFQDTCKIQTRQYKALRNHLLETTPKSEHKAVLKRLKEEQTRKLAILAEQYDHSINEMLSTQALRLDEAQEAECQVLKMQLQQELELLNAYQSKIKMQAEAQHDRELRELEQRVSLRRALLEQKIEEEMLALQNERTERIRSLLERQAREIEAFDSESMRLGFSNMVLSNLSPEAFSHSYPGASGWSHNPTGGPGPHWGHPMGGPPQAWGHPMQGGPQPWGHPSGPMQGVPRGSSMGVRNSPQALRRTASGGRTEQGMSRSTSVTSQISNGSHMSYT

[5] = molecular target: T2, Serine/threonine-protein kinase TAO1 (Homo sapiens); details: at 10 µM
[6] = molecular target: T3, Serine/threonine-protein kinase TBK1 (Homo sapiens) (UniProt Q9UHD2); details: at 1 µM
T3 sequence (whole entry): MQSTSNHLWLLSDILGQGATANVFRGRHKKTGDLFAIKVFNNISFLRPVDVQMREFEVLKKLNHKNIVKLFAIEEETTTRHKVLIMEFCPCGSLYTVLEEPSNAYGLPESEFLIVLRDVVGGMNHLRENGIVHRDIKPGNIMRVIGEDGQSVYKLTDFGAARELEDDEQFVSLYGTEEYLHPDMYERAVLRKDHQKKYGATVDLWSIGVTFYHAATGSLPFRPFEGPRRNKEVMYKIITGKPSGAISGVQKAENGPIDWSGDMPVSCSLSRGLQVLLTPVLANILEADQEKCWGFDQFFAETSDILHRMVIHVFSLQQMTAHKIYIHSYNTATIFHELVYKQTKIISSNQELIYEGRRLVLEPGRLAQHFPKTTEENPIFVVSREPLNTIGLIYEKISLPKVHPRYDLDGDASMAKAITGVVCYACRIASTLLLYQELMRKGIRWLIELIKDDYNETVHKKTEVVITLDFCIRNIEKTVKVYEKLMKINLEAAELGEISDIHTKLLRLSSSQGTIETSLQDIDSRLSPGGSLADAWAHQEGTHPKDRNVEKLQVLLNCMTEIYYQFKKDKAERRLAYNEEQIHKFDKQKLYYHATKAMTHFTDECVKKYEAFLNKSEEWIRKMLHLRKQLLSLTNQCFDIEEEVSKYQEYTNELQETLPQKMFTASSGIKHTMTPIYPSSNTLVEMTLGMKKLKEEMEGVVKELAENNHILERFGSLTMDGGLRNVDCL

[7] = molecular target: T3, Serine/threonine-protein kinase TBK1 (Homo sapiens); details: at 10 µM
[8] = molecular target: T4, Inhibitor of nuclear factor kappa-B kinase subunit alpha (Homo sapiens) (UniProt O15111); details: at 1 µM
T4 sequence (whole entry): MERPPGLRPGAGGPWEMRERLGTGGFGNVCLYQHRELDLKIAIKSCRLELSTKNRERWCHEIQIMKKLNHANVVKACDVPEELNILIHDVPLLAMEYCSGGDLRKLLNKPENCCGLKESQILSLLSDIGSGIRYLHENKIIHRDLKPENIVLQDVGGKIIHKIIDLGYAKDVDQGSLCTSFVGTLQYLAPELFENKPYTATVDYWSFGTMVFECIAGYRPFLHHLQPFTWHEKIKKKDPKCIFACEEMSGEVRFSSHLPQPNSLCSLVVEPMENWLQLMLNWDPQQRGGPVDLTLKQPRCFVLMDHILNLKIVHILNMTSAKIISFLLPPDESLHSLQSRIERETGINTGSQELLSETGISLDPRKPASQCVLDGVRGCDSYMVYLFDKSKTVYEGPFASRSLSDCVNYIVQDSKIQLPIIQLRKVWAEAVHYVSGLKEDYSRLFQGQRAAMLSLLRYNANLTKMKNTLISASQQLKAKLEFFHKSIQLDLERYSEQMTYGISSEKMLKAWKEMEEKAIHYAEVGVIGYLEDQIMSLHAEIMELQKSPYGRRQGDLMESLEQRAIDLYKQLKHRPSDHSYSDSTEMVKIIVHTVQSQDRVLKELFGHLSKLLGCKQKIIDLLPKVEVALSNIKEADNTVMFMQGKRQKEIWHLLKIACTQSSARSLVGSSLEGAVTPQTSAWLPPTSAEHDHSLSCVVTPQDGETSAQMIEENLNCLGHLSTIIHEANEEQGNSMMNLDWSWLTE

[9] = molecular target: T4, Inhibitor of nuclear factor kappa-B kinase subunit alpha (Homo sapiens); details: at 10 µM
[10] = molecular target: T5, Inhibitor of nuclear factor kappa-B kinase subunit beta (Homo sapiens) (UniProt O14920); details: at 1 µM
T5 sequence (whole entry): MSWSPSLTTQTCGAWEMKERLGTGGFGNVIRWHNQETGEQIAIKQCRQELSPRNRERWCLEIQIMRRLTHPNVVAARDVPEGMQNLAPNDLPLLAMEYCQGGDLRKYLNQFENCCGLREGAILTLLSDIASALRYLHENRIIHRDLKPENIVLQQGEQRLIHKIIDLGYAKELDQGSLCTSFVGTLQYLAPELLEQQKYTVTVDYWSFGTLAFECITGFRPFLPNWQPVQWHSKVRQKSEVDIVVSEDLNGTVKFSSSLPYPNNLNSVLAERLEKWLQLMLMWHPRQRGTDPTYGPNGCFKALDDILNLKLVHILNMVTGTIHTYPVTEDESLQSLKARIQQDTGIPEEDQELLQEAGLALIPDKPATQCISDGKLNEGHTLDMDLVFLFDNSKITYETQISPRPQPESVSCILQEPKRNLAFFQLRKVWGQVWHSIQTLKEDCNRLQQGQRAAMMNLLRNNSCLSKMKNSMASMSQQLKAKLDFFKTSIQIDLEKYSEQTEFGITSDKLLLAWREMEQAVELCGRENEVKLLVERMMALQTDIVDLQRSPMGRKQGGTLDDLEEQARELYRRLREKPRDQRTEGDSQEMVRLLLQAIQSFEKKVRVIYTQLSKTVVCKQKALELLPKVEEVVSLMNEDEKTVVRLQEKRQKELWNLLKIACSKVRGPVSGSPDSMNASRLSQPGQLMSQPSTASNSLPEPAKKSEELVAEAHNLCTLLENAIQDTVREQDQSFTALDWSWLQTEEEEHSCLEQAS

[11] = molecular target: T5, Inhibitor of nuclear factor kappa-B kinase subunit beta (Homo sapiens); details: at 10 µM
[12] = molecular target: Insulin receptor (Homo sapiens) (UniProt P06213); details: at 1 µM
Chain of Insulin receptor (Homo sapiens) (P06213 28-758 limits assumed): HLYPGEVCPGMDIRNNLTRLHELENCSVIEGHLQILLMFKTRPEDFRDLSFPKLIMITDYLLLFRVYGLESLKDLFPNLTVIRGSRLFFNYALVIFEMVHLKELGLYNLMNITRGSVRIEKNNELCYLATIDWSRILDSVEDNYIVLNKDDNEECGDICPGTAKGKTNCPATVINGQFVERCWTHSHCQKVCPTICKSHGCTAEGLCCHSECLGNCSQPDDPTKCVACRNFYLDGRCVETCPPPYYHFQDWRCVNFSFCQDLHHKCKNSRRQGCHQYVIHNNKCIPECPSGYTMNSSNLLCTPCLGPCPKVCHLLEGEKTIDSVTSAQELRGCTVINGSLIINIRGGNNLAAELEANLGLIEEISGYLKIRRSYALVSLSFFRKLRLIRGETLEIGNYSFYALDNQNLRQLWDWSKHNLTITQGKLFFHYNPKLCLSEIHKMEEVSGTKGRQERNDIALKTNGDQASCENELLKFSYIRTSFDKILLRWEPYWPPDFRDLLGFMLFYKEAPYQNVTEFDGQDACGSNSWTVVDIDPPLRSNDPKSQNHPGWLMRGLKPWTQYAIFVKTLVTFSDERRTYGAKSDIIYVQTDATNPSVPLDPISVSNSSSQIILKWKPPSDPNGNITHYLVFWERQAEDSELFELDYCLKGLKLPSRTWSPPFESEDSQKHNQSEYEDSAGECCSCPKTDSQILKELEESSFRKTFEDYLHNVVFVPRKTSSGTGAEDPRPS
Chain of Insulin receptor (Homo sapiens) (P06213 763-1382 limits assumed): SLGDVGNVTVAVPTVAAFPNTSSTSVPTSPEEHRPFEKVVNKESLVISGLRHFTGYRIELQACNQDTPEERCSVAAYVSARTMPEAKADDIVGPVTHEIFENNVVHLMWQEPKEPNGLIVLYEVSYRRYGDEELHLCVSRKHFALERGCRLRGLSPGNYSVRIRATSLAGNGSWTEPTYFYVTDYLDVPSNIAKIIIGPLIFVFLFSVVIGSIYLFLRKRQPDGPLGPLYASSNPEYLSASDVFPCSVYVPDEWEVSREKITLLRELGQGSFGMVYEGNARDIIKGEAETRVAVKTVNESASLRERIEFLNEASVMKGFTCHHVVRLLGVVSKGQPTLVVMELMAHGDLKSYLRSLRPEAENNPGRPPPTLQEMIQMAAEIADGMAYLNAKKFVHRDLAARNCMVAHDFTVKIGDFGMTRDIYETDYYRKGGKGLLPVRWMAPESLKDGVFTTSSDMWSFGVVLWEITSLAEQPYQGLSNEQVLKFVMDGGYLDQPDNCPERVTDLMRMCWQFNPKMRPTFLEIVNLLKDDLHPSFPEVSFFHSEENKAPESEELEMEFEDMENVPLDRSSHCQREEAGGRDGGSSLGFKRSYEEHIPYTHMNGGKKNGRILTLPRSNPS

`COc1ccc(-c2cnc3c(-c4ccsc4)cnn3c2)cc1` was tested. Which residual activity [1] did it give?
Its residual activity is 95%.

What about the residual activity [2] of the same compound?
The residual activity was 99%.

And the residual activity [3]?
The residual activity was 97%.

What about the residual activity [4] of the same compound?
The residual activity was 97%.

What about the residual activity [5] of the same compound?
Its residual activity is 97%.

What about the residual activity [6] of the same compound?
Its residual activity is 97%.

And the residual activity [7]?
The residual activity was 85%.

What about the residual activity [8] of the same compound?
The residual activity was 91%.

And the residual activity [9]?
The residual activity was 90%.

What about the residual activity [10] of the same compound?
The residual activity was 100%.

And the residual activity [11]?
The residual activity was 95%.

And the residual activity [12]?
The residual activity was 91%.
